ChEMBL document CHEMBL1961873, “Compounds: GSK PKIS; Assays: Nanosyn kinase panel” (2012)

What was measured:
[1] = biological target: Sphingosine kinase 1 (Homo sapiens) (UniProt Q9NYA1); details: at 1 µM;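 note: mean SPHK1 inhibition value reported from the GSK PKIS kinase panel screen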
[2] = biological target: T1, Sphingosine kinase 2 (Homo sapiens) (UniProt Q9NRA0); details: at 0.1 µM
T1 sequence (whole entry): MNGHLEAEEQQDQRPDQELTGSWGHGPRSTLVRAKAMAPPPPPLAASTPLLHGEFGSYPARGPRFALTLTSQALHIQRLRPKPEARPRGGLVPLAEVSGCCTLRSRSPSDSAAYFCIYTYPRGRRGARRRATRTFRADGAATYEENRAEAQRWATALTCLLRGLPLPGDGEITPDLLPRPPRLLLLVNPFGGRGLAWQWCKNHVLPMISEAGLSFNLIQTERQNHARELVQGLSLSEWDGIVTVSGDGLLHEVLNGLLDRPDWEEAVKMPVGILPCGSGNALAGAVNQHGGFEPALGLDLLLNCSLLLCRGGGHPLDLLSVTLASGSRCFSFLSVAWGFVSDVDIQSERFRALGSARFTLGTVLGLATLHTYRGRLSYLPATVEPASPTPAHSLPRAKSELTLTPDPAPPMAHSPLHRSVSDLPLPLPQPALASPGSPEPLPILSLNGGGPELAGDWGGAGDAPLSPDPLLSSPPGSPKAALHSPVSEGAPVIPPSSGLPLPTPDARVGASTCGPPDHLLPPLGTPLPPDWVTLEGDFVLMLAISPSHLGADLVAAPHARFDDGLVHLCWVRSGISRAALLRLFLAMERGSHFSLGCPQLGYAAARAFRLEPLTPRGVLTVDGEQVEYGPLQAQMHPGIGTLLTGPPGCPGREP

[3] = biological target: T1, Sphingosine kinase 2 (Homo sapiens); details: at 1 µM
[4] = biological target: Casein kinase II subunit alpha (Homo sapiens) (UniProt P68400); details: at 0.1 µM
Chain of Casein kinase II subunit alpha (Homo sapiens) (P68400 whole entry, looked up): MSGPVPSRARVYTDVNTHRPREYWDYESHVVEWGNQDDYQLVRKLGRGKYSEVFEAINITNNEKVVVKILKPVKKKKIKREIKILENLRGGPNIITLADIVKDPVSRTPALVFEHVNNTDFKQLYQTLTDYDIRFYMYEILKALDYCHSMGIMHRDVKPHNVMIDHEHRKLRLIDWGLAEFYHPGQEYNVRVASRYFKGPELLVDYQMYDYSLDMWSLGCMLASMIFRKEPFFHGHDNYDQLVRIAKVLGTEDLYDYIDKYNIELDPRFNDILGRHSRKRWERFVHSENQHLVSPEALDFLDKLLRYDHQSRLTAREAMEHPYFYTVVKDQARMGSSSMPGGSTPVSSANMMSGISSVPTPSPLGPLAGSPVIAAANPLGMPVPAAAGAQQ

[5] = biological target: Casein kinase II subunit alpha (Homo sapiens) (UniProt P68400); details: at 1 µM
[6] = biological target: T2, Inhibitor of nuclear factor kappa-B kinase subunit alpha (Homo sapiens) (UniProt O15111); details: at 0.1 µM
T2 sequence (whole entry): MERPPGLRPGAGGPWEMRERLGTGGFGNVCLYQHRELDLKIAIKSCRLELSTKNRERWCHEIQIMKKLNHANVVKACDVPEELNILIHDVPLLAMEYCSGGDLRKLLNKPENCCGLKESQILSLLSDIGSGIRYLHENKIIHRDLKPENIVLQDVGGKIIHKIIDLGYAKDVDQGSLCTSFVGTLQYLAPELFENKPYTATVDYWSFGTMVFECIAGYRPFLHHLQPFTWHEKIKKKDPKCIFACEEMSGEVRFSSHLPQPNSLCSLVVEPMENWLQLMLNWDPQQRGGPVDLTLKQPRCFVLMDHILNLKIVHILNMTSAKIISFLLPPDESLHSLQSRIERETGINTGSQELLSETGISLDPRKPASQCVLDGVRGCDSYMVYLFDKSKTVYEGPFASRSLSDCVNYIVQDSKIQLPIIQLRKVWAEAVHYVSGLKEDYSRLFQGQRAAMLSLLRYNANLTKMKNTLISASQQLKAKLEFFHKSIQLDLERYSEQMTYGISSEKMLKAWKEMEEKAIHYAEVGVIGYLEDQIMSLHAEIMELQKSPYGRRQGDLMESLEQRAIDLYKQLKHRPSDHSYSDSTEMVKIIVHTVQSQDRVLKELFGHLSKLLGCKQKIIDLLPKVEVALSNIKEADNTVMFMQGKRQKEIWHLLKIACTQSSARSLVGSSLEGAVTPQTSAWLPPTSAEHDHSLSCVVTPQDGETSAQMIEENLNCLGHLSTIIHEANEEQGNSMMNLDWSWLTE

[7] = biological target: T2, Inhibitor of nuclear factor kappa-B kinase subunit alpha (Homo sapiens); details: at 1 µM
[8] = biological target: T3, Inhibitor of nuclear factor kappa-B kinase subunit beta (Homo sapiens) (UniProt O14920); details: at 0.1 µM
T3 sequence (whole entry): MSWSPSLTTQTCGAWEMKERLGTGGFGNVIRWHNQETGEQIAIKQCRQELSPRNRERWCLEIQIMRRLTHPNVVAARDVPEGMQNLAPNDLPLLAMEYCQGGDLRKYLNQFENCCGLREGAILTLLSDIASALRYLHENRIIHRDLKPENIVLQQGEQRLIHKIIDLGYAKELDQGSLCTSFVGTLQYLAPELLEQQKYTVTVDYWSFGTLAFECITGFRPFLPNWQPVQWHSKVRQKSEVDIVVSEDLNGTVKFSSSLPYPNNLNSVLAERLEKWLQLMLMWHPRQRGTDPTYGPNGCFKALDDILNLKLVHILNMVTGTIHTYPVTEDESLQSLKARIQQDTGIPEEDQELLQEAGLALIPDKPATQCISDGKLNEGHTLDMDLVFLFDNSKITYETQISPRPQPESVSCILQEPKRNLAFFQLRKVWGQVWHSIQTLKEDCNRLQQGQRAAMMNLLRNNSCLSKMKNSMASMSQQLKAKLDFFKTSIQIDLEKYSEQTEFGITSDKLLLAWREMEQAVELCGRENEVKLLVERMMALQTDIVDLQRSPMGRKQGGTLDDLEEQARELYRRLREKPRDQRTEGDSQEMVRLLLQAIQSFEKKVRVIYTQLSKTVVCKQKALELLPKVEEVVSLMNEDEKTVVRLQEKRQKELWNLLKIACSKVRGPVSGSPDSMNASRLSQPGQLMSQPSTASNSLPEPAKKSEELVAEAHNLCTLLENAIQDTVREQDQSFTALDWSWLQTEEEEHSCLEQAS

[9] = biological target: T3, Inhibitor of nuclear factor kappa-B kinase subunit beta (Homo sapiens); details: at 1 µM
[10] = biological target: T4, Inhibitor of nuclear factor kappa-B kinase subunit epsilon (Homo sapiens) (UniProt Q14164); details: at 0.1 µM
T4 sequence (whole entry): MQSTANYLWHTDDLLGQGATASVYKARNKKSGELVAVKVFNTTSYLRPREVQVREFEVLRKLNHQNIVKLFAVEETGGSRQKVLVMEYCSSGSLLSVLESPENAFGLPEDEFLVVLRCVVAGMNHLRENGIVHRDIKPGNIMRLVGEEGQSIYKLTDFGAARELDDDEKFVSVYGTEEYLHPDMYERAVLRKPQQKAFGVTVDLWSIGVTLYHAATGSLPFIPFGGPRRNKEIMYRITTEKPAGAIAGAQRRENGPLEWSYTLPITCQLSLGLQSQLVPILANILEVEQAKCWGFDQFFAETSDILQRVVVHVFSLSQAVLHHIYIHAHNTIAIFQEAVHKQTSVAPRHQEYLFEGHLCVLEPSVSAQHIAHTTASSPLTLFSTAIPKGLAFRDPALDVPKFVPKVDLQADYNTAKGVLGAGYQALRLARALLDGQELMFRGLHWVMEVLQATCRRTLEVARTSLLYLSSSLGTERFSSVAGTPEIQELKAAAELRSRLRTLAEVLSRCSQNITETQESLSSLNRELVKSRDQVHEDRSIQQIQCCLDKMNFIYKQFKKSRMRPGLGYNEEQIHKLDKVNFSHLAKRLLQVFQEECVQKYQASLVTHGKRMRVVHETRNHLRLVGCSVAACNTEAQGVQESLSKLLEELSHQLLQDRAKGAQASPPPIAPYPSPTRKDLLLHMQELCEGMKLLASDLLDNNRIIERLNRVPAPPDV

[11] = biological target: T4, Inhibitor of nuclear factor kappa-B kinase subunit epsilon (Homo sapiens); details: at 1 µM
[12] = biological target: T5, Serine/threonine-protein kinase Nek1 (Homo sapiens) (UniProt Q96PY6); details: at 0.1 µM
T5 sequence (whole entry): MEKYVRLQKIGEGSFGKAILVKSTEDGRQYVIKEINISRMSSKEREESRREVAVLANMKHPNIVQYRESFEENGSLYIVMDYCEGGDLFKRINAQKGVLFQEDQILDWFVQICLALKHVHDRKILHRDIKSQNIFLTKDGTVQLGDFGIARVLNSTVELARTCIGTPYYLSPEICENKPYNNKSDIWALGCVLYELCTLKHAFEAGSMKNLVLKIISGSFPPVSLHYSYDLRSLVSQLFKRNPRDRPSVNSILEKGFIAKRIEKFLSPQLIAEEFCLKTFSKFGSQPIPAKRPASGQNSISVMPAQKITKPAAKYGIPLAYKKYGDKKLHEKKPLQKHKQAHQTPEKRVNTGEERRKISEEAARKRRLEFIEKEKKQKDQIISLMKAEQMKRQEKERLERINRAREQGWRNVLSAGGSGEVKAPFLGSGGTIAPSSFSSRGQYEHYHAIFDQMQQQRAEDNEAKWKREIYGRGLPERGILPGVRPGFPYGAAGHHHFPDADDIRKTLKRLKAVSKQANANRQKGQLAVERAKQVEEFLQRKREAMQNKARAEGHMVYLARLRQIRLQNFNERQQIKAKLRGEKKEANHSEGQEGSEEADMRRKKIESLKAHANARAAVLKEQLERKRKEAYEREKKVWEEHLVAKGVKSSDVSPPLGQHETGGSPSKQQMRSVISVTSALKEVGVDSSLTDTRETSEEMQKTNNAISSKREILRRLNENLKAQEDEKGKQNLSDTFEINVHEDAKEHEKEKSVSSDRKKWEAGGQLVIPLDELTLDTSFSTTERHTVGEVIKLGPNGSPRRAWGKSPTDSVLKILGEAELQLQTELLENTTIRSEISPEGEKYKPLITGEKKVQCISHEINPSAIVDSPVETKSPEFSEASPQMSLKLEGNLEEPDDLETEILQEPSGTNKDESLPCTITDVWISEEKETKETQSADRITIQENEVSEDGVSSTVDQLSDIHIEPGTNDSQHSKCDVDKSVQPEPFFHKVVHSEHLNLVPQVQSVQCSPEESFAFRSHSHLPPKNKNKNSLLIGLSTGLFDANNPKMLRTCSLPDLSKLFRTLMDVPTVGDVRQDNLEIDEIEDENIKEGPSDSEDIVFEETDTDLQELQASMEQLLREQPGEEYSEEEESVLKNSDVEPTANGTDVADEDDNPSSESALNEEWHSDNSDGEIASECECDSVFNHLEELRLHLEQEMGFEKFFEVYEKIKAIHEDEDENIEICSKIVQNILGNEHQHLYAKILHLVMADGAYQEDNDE

[13] = biological target: T5, Serine/threonine-protein kinase Nek1 (Homo sapiens); details: at 1 µM
[14] = biological target: T6, Serine/threonine-protein kinase Nek2 (Homo sapiens) (UniProt P51955); details: at 0.1 µM
T6 sequence (whole entry): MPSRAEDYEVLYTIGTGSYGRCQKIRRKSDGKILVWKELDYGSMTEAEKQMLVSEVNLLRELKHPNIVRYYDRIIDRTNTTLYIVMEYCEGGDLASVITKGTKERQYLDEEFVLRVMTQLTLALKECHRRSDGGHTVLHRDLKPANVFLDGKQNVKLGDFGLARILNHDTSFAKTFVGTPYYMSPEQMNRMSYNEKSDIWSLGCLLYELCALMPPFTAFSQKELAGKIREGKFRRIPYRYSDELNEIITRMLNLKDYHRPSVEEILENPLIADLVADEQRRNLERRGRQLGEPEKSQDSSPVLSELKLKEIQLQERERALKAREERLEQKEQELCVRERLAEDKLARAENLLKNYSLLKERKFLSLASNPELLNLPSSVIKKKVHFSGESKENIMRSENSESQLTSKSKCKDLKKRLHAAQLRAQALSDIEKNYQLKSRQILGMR

[15] = biological target: T6, Serine/threonine-protein kinase Nek2 (Homo sapiens); details: at 1 µM
[16] = biological target: Serine/threonine-protein kinase Nek6 (Homo sapiens) (UniProt Q9HC98); details: at 0.1 µM
Chain of Serine/threonine-protein kinase Nek6 (Homo sapiens) (Q9HC98 whole entry): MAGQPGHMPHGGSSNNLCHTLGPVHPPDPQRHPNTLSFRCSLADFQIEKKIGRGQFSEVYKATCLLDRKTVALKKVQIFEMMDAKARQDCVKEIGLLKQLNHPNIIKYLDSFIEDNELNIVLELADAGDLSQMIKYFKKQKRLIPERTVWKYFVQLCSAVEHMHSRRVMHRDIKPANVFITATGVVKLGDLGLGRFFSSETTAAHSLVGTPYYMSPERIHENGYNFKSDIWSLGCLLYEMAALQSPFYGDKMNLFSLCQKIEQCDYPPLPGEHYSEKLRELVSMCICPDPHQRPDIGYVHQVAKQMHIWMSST

[17] = biological target: Serine/threonine-protein kinase Nek6 (Homo sapiens) (UniProt Q9HC98); details: at 1 µM
[18] = biological target: Serine/threonine-protein kinase Nek7 (Homo sapiens) (UniProt Q8TDX7); details: at 0.1 µM
Chain of Serine/threonine-protein kinase Nek7 (Homo sapiens) (Q8TDX7 whole entry, looked up): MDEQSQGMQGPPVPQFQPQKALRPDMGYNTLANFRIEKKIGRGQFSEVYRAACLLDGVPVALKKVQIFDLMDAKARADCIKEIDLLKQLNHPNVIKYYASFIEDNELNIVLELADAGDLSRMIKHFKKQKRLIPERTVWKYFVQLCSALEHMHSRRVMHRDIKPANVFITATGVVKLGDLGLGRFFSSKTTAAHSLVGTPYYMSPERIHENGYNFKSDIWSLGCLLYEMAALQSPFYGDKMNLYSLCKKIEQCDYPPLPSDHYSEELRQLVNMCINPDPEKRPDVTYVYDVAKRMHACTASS

[19] = biological target: Serine/threonine-protein kinase Nek7 (Homo sapiens) (UniProt Q8TDX7); details: at 1 µM
[20] = biological target: T7, Serine/threonine-protein kinase Nek9 (Homo sapiens) (UniProt Q8TD19); details: at 0.1 µM;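 note: reported value is the mean percent inhibition of NEK9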
T7 sequence (whole entry): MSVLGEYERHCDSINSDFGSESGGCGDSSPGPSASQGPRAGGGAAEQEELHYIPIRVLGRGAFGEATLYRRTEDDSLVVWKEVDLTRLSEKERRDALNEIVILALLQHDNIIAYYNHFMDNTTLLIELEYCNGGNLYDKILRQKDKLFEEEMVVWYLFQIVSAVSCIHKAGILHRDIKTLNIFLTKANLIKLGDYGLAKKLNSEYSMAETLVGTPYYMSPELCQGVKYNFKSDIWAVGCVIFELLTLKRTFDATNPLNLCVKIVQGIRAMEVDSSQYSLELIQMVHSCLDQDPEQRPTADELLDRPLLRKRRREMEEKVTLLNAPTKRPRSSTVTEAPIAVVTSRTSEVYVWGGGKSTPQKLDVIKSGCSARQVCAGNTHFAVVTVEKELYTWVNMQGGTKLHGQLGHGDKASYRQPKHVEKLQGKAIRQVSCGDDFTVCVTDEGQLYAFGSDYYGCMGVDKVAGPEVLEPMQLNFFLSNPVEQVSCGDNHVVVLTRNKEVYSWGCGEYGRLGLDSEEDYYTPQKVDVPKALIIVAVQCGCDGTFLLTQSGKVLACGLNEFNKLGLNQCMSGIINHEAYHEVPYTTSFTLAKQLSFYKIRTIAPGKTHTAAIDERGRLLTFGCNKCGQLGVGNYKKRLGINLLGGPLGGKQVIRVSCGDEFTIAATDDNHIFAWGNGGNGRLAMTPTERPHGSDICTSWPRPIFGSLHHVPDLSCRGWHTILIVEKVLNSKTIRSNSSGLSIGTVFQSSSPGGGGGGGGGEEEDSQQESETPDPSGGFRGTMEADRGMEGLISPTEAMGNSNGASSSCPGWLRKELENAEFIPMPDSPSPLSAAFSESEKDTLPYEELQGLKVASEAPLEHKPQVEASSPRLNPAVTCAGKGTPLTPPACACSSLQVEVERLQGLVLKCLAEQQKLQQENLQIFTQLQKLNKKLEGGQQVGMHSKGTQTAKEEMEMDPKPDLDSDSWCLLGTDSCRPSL

Chain of Sphingosine kinase 1 (Homo sapiens) (Q9NYA1 whole entry): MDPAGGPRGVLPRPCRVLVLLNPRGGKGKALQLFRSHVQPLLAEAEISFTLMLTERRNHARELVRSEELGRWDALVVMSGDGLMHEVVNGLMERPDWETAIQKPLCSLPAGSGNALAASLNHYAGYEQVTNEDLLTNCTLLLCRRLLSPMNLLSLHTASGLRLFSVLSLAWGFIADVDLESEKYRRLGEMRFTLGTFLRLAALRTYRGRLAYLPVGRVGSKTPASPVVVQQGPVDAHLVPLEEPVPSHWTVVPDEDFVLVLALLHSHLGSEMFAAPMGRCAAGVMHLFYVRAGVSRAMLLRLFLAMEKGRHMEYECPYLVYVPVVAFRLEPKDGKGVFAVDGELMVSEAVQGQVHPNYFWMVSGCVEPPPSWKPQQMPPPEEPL

Q: What does the source list for `COc1ccc(COc2ccc(Cc3cnc(N)nc3N)cc2OC)cc1`?
A: inhibition [1]: -2.38%; inhibition [2]: 0.09%; inhibition [3]: -0.88%; inhibition [4]: -2.39%; inhibition [5]: -8.59%; inhibition [6]: 2.25%; inhibition [7]: -7.71%; inhibition [8]: -1.1%; inhibition [9]: -1.34%; inhibition [10]: -1.79%; inhibition [11]: -2.21%; inhibition [12]: 1.41%; inhibition [13]: 1.56%; inhibition [14]: -0.14%; inhibition [15]: -1.4%; inhibition [16]: -0.54%; inhibition [17]: -3.71%; inhibition [18]: 2.81%; inhibition [19]: 1.75%; inhibition [20]: 0.22%
